Screening results from PubChem.
TRHR agonist = TRH receptor (human) agonism; TRHR cells, calcium flux fluo-8, FDSS agonist mode; activation, % at 2 µM; AID 493084; P34981; hit rate 0.18% among 360,000
Target sequence (P34981 whole entry, looked up): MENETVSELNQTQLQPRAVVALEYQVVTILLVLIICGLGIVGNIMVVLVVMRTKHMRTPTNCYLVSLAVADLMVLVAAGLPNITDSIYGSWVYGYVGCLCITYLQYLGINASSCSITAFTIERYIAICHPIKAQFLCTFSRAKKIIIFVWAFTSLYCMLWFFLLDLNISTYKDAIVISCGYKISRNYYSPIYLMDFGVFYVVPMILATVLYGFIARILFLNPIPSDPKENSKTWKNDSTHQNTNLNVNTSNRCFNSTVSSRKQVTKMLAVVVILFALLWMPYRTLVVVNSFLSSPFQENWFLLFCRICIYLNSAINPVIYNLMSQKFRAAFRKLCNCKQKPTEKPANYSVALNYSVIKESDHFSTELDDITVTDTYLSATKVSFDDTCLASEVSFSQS
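In this calcium-flux screen, cells bearing human TRHR are dye-loaded with fluo-8, baselined for 10 cycles, then exposed to library compounds; positive kinetic calcium responses during the agonist phase mark hits, with TRH as control.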
TRHR PAM = TRH receptor (human) allosteric enhancement. P34981. TRHR cells, fluo-8 calcium fluorescence, EC20 TRH enhancement. enhancement, % at 2 µM. AID 493056. hit rate 0.66% among 360,000; in the data active = enhancement above about 30%
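TRHR-expressing cells loaded with fluo-8 calcium dye were read kinetically (ex 480/em 530) during compound addition, then stimulated with an EC20 of TRH (10 nM final). Enhancement of the Gq-mediated intracellular calcium response was scored.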
D1 agonist = agonists of human D1 dopamine receptor; AID 504660; hit rate 1% among 360,000; P21728; HEK293 T-REx D1 cells, calcium flux, agonist mode; activation, % at 2 µM
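Agonism was scored from calcium flux recorded over 180 s (1 read/s) after pintool compound addition, following a 10-cycle baseline. Cells were inducible force-coupled HEK293 TREx D1, plated overnight at 30 C and loaded with no-wash calcium dye.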
D1 antag = human D1 dopamine receptor antagonism; hit rate 3.2% among 360,000; activity change, negative = inhibition, % at 10 µM; P21728; HEK293 TREx D1 cells, calcium flux, dopamine EC80; stronger effect = lower value; in the data active = activity change below about -30%
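Allosteric or orthosteric antagonism assessed as attenuation of the calcium response to EC80 dopamine, added 180 s after compound, in induced HEK293 Trex D1 cells loaded with no-wash calcium dye.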
D1 potentiator = potentiators of human D1 dopamine receptor | P21728 | HEK293 TREx D1 cells, calcium flux, dopamine EC20 potentiation | potentiation, % at 10 µM | hit rate 0.036% among 360,000; in the data active = potentiation above about 30%
Numbers stand for hits. In the library only some 4.6% were active in any assay of this set; here they are far more common. Cut-off read from the data, not from the text of the source, unless noted: active = activation above about 30%; inactive = the rest.

Screening O=c1ccc2cc(S(=O)(=O)N3CCCC3)ccc2[nH]1 returned TRHR agonist inactive, TRHR PAM inactive, D1 agonist inactive, D1 antag inactive and D1 potentiator inactive.
`O=c1[nH]c(SCc2ccccc2)nc2c1CCCC2` gave TRHR agonist inactive, TRHR PAM inactive, D1 agonist inactive, D1 antag -40.8 and D1 potentiator inactive.
`Cc1cccc(NC(=O)N2CCC(CN3CCOCC3)CC2)c1C` gave TRHR agonist inactive, TRHR PAM inactive, D1 agonist inactive, D1 antag inactive and D1 potentiator inactive.
`CC(C)c1ccc(C2c3c(-c4ccccc4O)n[nH]c3C(=O)N2CCc2ccccc2)cc1` (configuration not stated) gave TRHR agonist inactive, TRHR PAM inactive, D1 agonist inactive, D1 antag inactive and D1 potentiator inactive.
C=Cc1ccc(Cn2c(=O)cc(C)c3c(C)nn(-c4ccccc4)c32)cc1 was read as TRHR agonist inactive, TRHR PAM inactive, D1 agonist inactive, D1 antag inactive and D1 potentiator inactive.
COCCCNc1nc2c(S(=O)(=O)c3ccccc3)nnn2c2ccc(Cl)cc12 was read as TRHR agonist inactive, TRHR PAM inactive, D1 agonist inactive, D1 antag inactive and D1 potentiator inactive.
`Cc1c(CNC2CCCCCC2)c(C(=O)O)c(C)n1Cc1c(F)cccc1Cl` gave TRHR agonist inactive, TRHR PAM inactive, D1 agonist inactive, D1 antag inactive and D1 potentiator inactive.
Screening Cc1cccc(Oc2nc3c(c(=O)n(C)c(=O)n3C)n2Cc2ccccc2)c1C returned TRHR agonist inactive, TRHR PAM inactive, D1 agonist inactive, D1 antag inactive and D1 potentiator inactive.
COc1ccc(CCC(=O)Nc2c(C)n(C)n(-c3ccccc3)c2=O)cc1 was read as TRHR agonist inactive, TRHR PAM inactive, D1 agonist inactive, D1 antag -38 and D1 potentiator inactive.
For N#Cc1ccc(-c2ccc(OCC(=O)NCCc3ccccc3)cc2)cc1 the results were TRHR agonist inactive, TRHR PAM inactive, D1 agonist 36, D1 antag -48 and D1 potentiator inactive.
COc1ccc(CNc2ncc(-c3ccccc3)n2C)c(OC)c1OC was read as TRHR agonist inactive, TRHR PAM inactive, D1 agonist inactive, D1 antag -30 and D1 potentiator inactive.
COc1ccc(S(=O)(=O)NCC(c2ccco2)N2CCN(c3ccccc3F)CC2)cc1C (configuration not stated) was read as TRHR agonist inactive, TRHR PAM inactive, D1 agonist inactive and D1 potentiator inactive.
Screening Nc1ccc(NC(=S)Nc2ccccc2)cc1 returned TRHR agonist inactive, TRHR PAM inactive, D1 agonist inactive, D1 antag -57 and D1 potentiator inactive.
`COc1ccc(Cn2c(C(=O)O)c(CNCc3ccccc3F)c3ccc(OC)cc32)cc1` gave TRHR agonist inactive, TRHR PAM inactive, D1 agonist inactive, D1 antag inactive and D1 potentiator inactive.
CC(=O)c1ccc(NC(=O)CSc2nnc3c(n2)[nH]c2ccccc23)cc1 was read as TRHR agonist inactive, TRHR PAM inactive, D1 agonist inactive, D1 antag -37 and D1 potentiator inactive.
CCOC(=O)c1c(C)[nH]c(C)c1S(=O)(=O)NCC(=O)NCc1ccccc1C was read as TRHR agonist inactive, TRHR PAM inactive, D1 agonist inactive, D1 antag inactive and D1 potentiator inactive.
`Cc1ccc2nc(Nc3ccc(Br)cc3)nc(-c3ccccc3)c2c1` gave TRHR agonist inactive, TRHR PAM inactive, D1 agonist inactive, D1 antag inactive and D1 potentiator inactive.
Screening Cc1cc2c(s1)c1cnn(Cc3ccc(F)cc3)c(=O)c1n2C returned TRHR agonist inactive, TRHR PAM inactive, D1 agonist inactive, D1 antag inactive and D1 potentiator inactive.
CC(=O)Nc1ccc2c(c1)CN(c1cc(C)ccc1C)CO2 was read as TRHR agonist inactive, TRHR PAM inactive, D1 agonist inactive, D1 antag -37 and D1 potentiator inactive.
COc1ccc(CNCCc2ccc(Cl)cc2)cc1OCc1ccccc1 was read as TRHR agonist inactive, TRHR PAM inactive, D1 agonist 57.6, D1 antag inactive and D1 potentiator inactive.
`COc1ccc(Cn2c(C(=O)O)c(CNCc3ccco3)c3ccc(OC)cc32)cc1` gave TRHR agonist inactive, TRHR PAM inactive, D1 agonist inactive, D1 antag inactive and D1 potentiator inactive.
For CCOC(=O)C1CCN(S(=O)(=O)c2ccc(NC(=O)c3ccco3)cc2)CC1 the results were TRHR agonist inactive, TRHR PAM inactive, D1 agonist inactive, D1 antag -33 and D1 potentiator inactive.
Screening CNCCC1Sc2ccccc2Oc2ccccc21 (configuration not stated) returned TRHR agonist inactive, TRHR PAM inactive, D1 agonist 81.5, D1 antag inactive and D1 potentiator inactive.
Screening O=C(COC(=O)Cc1ccc(S(=O)(=O)N2CCOCC2)s1)NCCc1ccccc1 returned TRHR agonist inactive, TRHR PAM inactive, D1 agonist inactive, D1 antag inactive and D1 potentiator inactive.
`Cc1ccc(C(=O)CSc2ncnc3ccccc23)o1` gave TRHR agonist inactive, TRHR PAM inactive, D1 agonist inactive, D1 antag inactive and D1 potentiator inactive.
`CC(C)N1CCN(c2ccc(OC[C@H]3CO[C@](Cn4cncn4)(c4ccc(Cl)cc4Cl)O3)cc2)CC1` gave TRHR agonist inactive, TRHR PAM inactive, D1 agonist 62, D1 antag -44 and D1 potentiator inactive.
Screening Cc1cc(C)cc(N(CCC#N)C(=O)COC(=O)c2ccccc2SCC(=O)N2CCCC2)c1 returned TRHR agonist inactive, TRHR PAM inactive, D1 agonist inactive, D1 antag -34.2 and D1 potentiator inactive.
Screening CCOc1ccc(NC(=O)CN(C)C(=O)c2ccc(OCC3CCCO3)cc2)cc1OCC (configuration not stated) returned TRHR agonist inactive, TRHR PAM inactive, D1 agonist inactive, D1 antag -42 and D1 potentiator inactive.
Screening Cc1cc(C)cc(NC(=O)CCn2cnc3ccccc3c2=O)c1 returned TRHR agonist inactive, TRHR PAM inactive, D1 agonist inactive, D1 antag inactive and D1 potentiator inactive.
`O=c1oc2cc(O)ccc2cc1-c1nc(-c2ccc(Cl)c(Cl)c2)cs1` gave TRHR agonist inactive, TRHR PAM inactive, D1 agonist 45.7, D1 antag inactive and D1 potentiator inactive.
Screening CC(=O)NCCC1CCCCN1Cc1nc(Cc2cccc(C(F)(F)F)c2)no1 (configuration not stated) returned TRHR agonist inactive, TRHR PAM inactive, D1 agonist inactive, D1 antag -50.2 and D1 potentiator inactive.
For O=C(Nc1nc(Nc2cc(F)cc(F)c2)nc(NC2CCCC2)n1)OCc1ccccc1 the results were TRHR agonist inactive, TRHR PAM inactive, D1 agonist inactive, D1 antag inactive and D1 potentiator inactive.
